Reference: the supplement of paper PMC5662767
Where a name gives a salt, the structure may show the parent alone.

Tested on: Drosophila S2 cl14 SmoIP sensor cells
Assay: normalized SmoIP GFP fluorescence (untreated unstimulated = 0%, untreated Hh-stimulated = 100%); higher = more Smo activation sensor fluorescence
Conditions: compound concentration: 2 uM, 24 h
[1] = stimulation: Hh conditioned medium (+Hh)
[2] = stimulation: mock conditioned medium (-Hh)
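Note: flow cytometry read-out as median GFP intensity of gated cells, compounds added 30 min before Hh-conditioned or mock medium, mock-treated cells serving as unstimulated baseline.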

SMILES | normalized SmoIP GFP fluorescence [1] | normalized SmoIP GFP fluorescence [2]
O=C(c1cncc(Br)c1)N1CCC(N2CCCC2)CC1 | 98.8% | 1.35%
C[C@@H](NCCc1ccc(O)cc1)[C@@H](O)c1ccc(O)cc1 [Ritodrine-hydrochloride-Yutopar] | 144% | -5.98%
Cc1ccccc1C(C(=O)NC1CCCCC1)N(C(=O)Cn1ccnc1C)c1cccc(F)c1 (stereo unspecified) | 111% | -1.97%
Cc1cnc(Nc2ccc(N3CCN(C)CC3)cc2)nc1Nc1cccc(S(=O)(=O)NC(C)(C)C)c1 | 159% | -5.35%
CC(C)(C)c1ccc(C(=O)CCCN2CCC(OC(c3ccccc3)c3ccccc3)CC2)cc1 [ebastine] | 135% | 18.3%
CS(=O)(=O)c1cccc(CNc2nc(Nc3ccc4c(c3)CCC(=O)N4)ncc2C(F)(F)F)c1 | 209% | 71.5%
O=C1NC(=O)/C(=C/c2ccc3nccc(-c4ccncc4)c3c2)S1 | 175% | 2.43%
Cn1c(Nc2ccc(C(F)(F)F)cc2)nc2cc(Oc3ccnc(-c4ncc(C(F)(F)F)[nH]4)c3)ccc21 | 183% | 2.32%
Cc1ccc(NC(=O)c2ccc(CN3CCN(C)CC3)cc2)cc1Nc1nc(-c2cccnc2)cs1 [Masitinib-(AB1010)] | 113% | 20.6%
CC(=O)O[C@]1(C(C)=O)CC[C@H]2[C@@H]3C=C(Cl)C4=CC(=O)[C@@H]5C[C@@H]5[C@]4(C)[C@H]3CC[C@@]21C [cyproterone-acetate] | 142% | -6.79%
CN(C)C(=O)c1cc2cnc(Nc3ccc(N4CCNCC4)cn3)nc2n1C1CCCC1 | 98.3% | -0.265%
Cc1nccn1CC1CCc2c(c3ccccc3n2C)C1=O (stereo unspecified) [Ondansetron-hydrochloride] | 109% | -2.96%
Cc1nnc(C(C)C)n1C1C[C@H]2CC[C@@H](C1)N2CC[C@H](NC(=O)C1CCC(F)(F)CC1)c1ccccc1 (stereo in doubt) [Maraviroc] | 122% | -13.4%
O=C(CCCCCCNC(=O)c1cnc(N(c2ccccc2)c2ccccc2)nc1)NO [rocilinostat-acy-1215] | 114% | 6.2%
O=C(CCCS)NC1CCN(C(=O)COc2ccc(Cl)cc2Cl)CC1 [k-ras-g12c-inhibitor-6] | 113% | -2.82%
O=C(Nc1ccccc1)N1CCN(c2nc(-c3ccccc3)ns2)CC1 | 104% | -0.889%
CCO[C@@H]1OC(=O)C[C@@H]1NC(=O)[C@@H]1CCCN1C(=O)[C@@H](NC(=O)c1ccc(N)c(Cl)c1)C(C)(C)C | 135% | -7.78%
Oc1ccc(/C=C/c2cc(O)cc(O)c2)cc1 [Resveratrol] | 104% | -4.25%
C[C@@H]1COC(Nc2ccc3ncnc(Nc4ccc(OCc5nccs5)c(Cl)c4)c3c2)=N1 | 108% | -17.2%
CC(=O)Nc1ccc(C(=O)Nc2ccccc2N)cc1 [ci994-tacedinaline] | 129% | -4.13%
COc1cc2ncnc(Nc3ccc(O)c(Br)c3)c2cc1OC | 112% | -2.31%
CC(C)N(C[C@H]1O[C@@H](n2cnc3c(N)ncnc32)[C@H](O)[C@@H]1O)[C@H]1C[C@@H](CCc2nc3cc(C(C)(C)C)ccc3[nH]2)C1 | 124% | -2.59%
CN1CCC(=C2c3ccccc3CCc3cccnc32)CC1 [azatadine-dimaleate] | 114% | 4.79%
Nc1ncnc2n[nH]c(Nc3ccc(F)cc3)c12 | 89.9% | 2.64%
CC(C)(Cc1ccc2ccccc2c1)NC[C@@H](O)COc1cccc(Cl)c1C#N | 157% | 12.8%

SMILES | normalized SmoIP GFP fluorescence [1] | normalized SmoIP GFP fluorescence [2]
O=C1CCc2cc(OCCCCc3nnnn3C3CCCCC3)ccc2N1 [Cilostazol] | 116% | 2.11%
Nc1cc(F)ccc1NC(=O)/C=C/c1cnn(C/C=C/c2ccccc2)c1 [rgfp966] | 112% | -0.775%
NS(=O)(=O)c1ccc(NC(=O)Nc2ccc(F)cc2)cc1 | 101% | -3.05%
CNC(=O)c1cc(Oc2ccc(NC(=O)Nc3cc(C(C)(C)C)nn3-c3ccc4ncccc4c3)c(F)c2)ccn1 | 183% | 0.605%
Cc1c(C(=O)Nc2ccc(N3C[C@@H](C)O[C@@H](C)C3)nc2)cccc1-c1ccc(OC(F)(F)F)cc1 | 114% | -12.2%
COc1ccc2c(c1)c(CC(=O)N1CCOCC1)c(C)n2C(=O)c1ccc(Cl)cc1 | 108% | -2.59%
C[C@@H]1CCN(C(=O)CC#N)C[C@@H]1N(C)c1ncnc2[nH]ccc12 | 105% | -0.889%
O=C1CCC(N2C(=O)c3ccccc3C2=O)C(=O)N1 (stereo unspecified) [Thalidomide] | 101% | 4.26%
O=C(NCCCNc1nc(Nc2cccc(NC(=O)N3CCCC3)c2)ncc1I)c1cccs1 | 257% | 78.4%
CC(=O)NS(=O)(=O)c1ccc(N)cc1 [sulfacetamide-sodium] | 103% | -5.72%
CC(C)(F)C[C@H](N[C@@H](c1ccc(-c2ccc(S(C)(=O)=O)cc2)cc1)C(F)(F)F)C(=O)NC1(C#N)CC1 [Odanacatib-(MK0822)] | 110% | -4.25%
O=C(NOCC1CC1)c1ccc(F)c(F)c1Nc1ccc(I)cc1Cl | 112% | 10.7%
C[C@@H]1CCO[C@H]2Cn3cc(C(=O)NCc4ccc(F)cc4F)c(=O)c(O)c3C(=O)N12 | 140% | -15.3%
OCCn1cc(-c2ccc3c(c2)CC/C3=N\O)c(-c2ccncc2)n1 | 97.5% | 0.274%
C=CCc1cccc(/C=N/NC(=O)CN2CCN(Cc3ccccc3)CC2)c1O | 154% | -5.53%
Nc1ncnc2c1c(-c1cccc(OCc3ccccc3)c1)cn2C1CC(CN2CCCC2)C1 (stereo unspecified) | 117% | 5.45%
COCCc1ccc(OCC(O)CNC(C)C)cc1 (stereo unspecified) [metoprolol-tartrate] | 138% | -9.85%
COc1cc2ncnc(Nc3ccc(F)c(Cl)c3)c2cc1NC(=O)/C=C/CN1CCCCC1 | 163% | 12.5%
CCOc1cc2ncc(C#N)c(Nc3ccc(F)c(Cl)c3)c2cc1NC(=O)/C=C/CN(C)C [Pelitinib] | 197% | 9.86%
Cc1cc2c(F)c(Oc3ncnn4cc(OC[C@@H](C)OC(=O)[C@H](C)N)c(C)c34)ccc2[nH]1 [Brivanib-alaninate] | 117% | 9%
C=C[C@@]1(C)CC(=O)[C@]2(O)[C@@]3(C)[C@@H](O)CCC(C)(C)[C@@H]3[C@H](O)[C@H](OC(C)=O)[C@@]2(C)O1 [forskolin] | 137% | -10%
O=C(O)c1ccc(C=C2SC(=S)N(c3cccc(C(F)(F)F)c3)C2=O)cc1 [cftrinh-172] | 121% | 2.24%
CC(C)(C)c1cc(C(C)(C)C)c(NC(=O)c2c[nH]c3ccccc3c2=O)cc1O | -31.6% | 7.39%
CC(C)c1cc(-c2ccc(F)c3ccccc23)nc(N)n1 | 144% | -7.78%
O=C(NC[C@H](O)CO)c1ccncc1Nc1ccc(I)cc1F | 182% | 46.7%

SMILES | normalized SmoIP GFP fluorescence [1] | normalized SmoIP GFP fluorescence [2]
C[C@@H]1CN(CC(=O)Nc2ccc3c(c2)Cc2cccc(-c4cc(=O)cc(N5CCOCC5)o4)c2S3)C[C@H](C)O1 | 147% | 5.98%
CC1(C)CC(=O)c2c(C(F)(F)F)nn(-c3ccc(C(N)=O)c(N[C@H]4CC[C@H](O)CC4)c3)c2C1 | 178% | 12.3%
OCCn1cc(-c2cnc3nnn(Cc4ccc5ncccc5c4)c3n2)cn1 | 110% | 1.03%
O=C(NC1CCOCC1)c1ccc(-c2cc(-c3c[nH]nc3-c3ccccn3)ccn2)cc1 | 168% | -1.38%
Cc1ccc(-c2cc(C(F)(F)F)nn2-c2ccc(S(N)(=O)=O)cc2)cc1 [Celecoxib] | 111% | 2.11%
COc1cc(NC(=O)c2ccc(-c3ccc(Cl)cc3)o2)cc(OC)c1 | 115% | -1.97%
NCCc1c[nH]cn1 [histamine-2hcl] | 104% | 1.21%
N[C@@H](CC(=O)N1CCn2c(nnc2C(F)(F)F)C1)Cc1cc(F)c(F)cc1F [Sitagliptin] | 103% | -1.74%
CC(=O)N[C@@H](CS)C(=O)O [Acetylcysteine] | 111% | 1.57%
N#CC[C@H](C1CCCC1)n1cc(-c2ncnc3[nH]ccc23)cn1 | 112% | 1.03%
CN(C)Cc1cccc(N=C(c2ccccc2)c2c(O)[nH]c3cc(C(=O)N(C)C)ccc23)c1 | 86.4% | -3.71%
Cc1ccc(S(=O)(=O)C=CC#N)cc1 | 121% | 2.86%
Cc1cccc(-c2[nH]c(C(C)(C)C)nc2-c2ccc3c(c2)OCO3)n1 | 133% | -6.97%
C[C@H]1c2cccc(O)c2C(=O)C2=C(O)[C@]3(O)C(=O)C(C(N)=O)=C(O)[C@@H](N(C)C)[C@@H]3[C@@H](O)[C@@H]21 [doxycycline-hcl] | 101% | -1.63%
CC(C)C[C@H](NC(=O)[C@H](Cc1ccccc1)NC(=O)c1cnccn1)B(O)O [Bortezomib] | 70.3% | 52.4%
CN(Cc1cnc2nc(N)nc(N)c2n1)c1ccc(C(=O)N[C@@H](CCC(=O)O)C(=O)O)cc1 [Abitrexate] | 200% | 13.3%
NC(=O)c1cccc(-c2cccc(OC(=O)NC3CCCCC3)c2)c1 | 134% | -7.15%
CNC(=O)c1ccc(N2C(=S)N(c3ccc(C#N)c(C(F)(F)F)c3)C(=O)C2(C)C)cc1F | 113% | 4.03%
Fc1cc(-c2cccc3ncc(-c4cnn(C5CCNCC5)c4)nc23)cc(F)c1CN1CCOCC1 | 145% | -4.08%
CCOc1ccc(Cc2cc([C@@H]3O[C@H](CO)[C@@H](O)[C@H](O)[C@H]3O)ccc2Cl)cc1 [Dapagliflozin] | 75.9% | 1.57%
COc1ccc(C(=O)Nc2sc3c(c2C(N)=O)CCCC3)cc1OC | 128% | -9.85%
Nc1cccc2c1C(=O)N(C1CCC(=O)NC1=O)C2=O (stereo unspecified) [Pomalidomide(CC-4047)] | 103% | 10.4%
O=P(O)(O)C(O)(Cn1ccnc1)P(=O)(O)O [Zoledronic-Acid] | 98.3% | -5.54%
